# From PubChem
# COUP-TFII inh: blocks human COUP-TFII nuclear receptor | P24468 | HEK293T NGFI-A luciferase reporter, luminescence | inhibition, % at 8.6 µM | 370,000 tested, 0.7% active;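 active = inhibition above a per-plate cutoff, mean inhibition of test wells between control levels plus 3 SD, cut at about 38% in these data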;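 note: cells cotransfected with COUP-TFII expression vector driving the NGFI-A reporter; 0% = median of COUP-TF2 test wells and 100% = reporter-only cells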
# Target sequence (P24468 whole entry, looked up): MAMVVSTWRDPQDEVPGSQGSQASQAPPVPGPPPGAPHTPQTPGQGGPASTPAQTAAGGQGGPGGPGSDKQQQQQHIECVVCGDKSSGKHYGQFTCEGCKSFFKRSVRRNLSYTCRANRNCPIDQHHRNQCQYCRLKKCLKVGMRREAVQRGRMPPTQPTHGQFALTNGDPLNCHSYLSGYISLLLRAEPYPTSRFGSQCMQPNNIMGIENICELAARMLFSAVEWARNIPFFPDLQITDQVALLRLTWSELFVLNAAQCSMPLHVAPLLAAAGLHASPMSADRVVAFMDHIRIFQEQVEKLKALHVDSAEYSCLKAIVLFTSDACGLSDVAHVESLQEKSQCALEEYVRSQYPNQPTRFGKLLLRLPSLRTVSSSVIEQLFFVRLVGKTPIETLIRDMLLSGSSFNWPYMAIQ
# aDG glyco act: increases alpha dystroglycan glycosylation; 360,000 tested, 0.22% active; AID 624168; activation, % at 10 µM; Pro5-aDG cells, alpha-DG glycosylation AlphaScreen (IIH6); 0% Pro5, 100% B10-LARGE cell signal;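 active = activation of at least 8% versus controls, or a plate z-score of at least 8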;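 note: Pro5 are CHO cells carrying HIG-tagged alpha-DG that lacks glycosylation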
# Gli-Sufu block: Gli-Sufu pathway antagonism | Sufu-KO-LIGHT fibroblasts, Gli luciferase reporter luminescence | inhibition, % at 5 µM | 340,000 tested, 0.74% active | AID 588413;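 active = inhibition above about 55%, limit read from the data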;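 note: 0% = DMSO-treated cells and 100% = wells with medium but no cells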
# Env fusion inh: blocks HIV Env-driven cell-cell fusion; 360,000 tested, 1.1% active; inhibition, % at 12.3 µM; HeLa-JRFL Env/CEM21 cell fusion, luciferase;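 active = mean replicate inhibition score of at least 50 and every replicate individually at or above 50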;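 note: 0% = plate neutral controls and 100% = maraviroc near 300 nM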
# GalR3 antag: human GalR3 antagonism. O60755. HEK293 GalR3-CNG cAMP membrane potential fluorescence; galR3 body fused to GalR1 C-terminus. inhibition, % at 3 µM. 360,000 tested, 0.44% active;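 active = inhibition above the screen-wide average plus 3 SD, cut at about 13% in these data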;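 note: forskolin and galanin both at EC90 stimulate the cells; cAMP rise reported by CNG channel membrane potential dye signal; 0% = forskolin plus galanin with DMSO and 100% = forskolin alone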
# Target sequence (O60755 1-299 limits assumed): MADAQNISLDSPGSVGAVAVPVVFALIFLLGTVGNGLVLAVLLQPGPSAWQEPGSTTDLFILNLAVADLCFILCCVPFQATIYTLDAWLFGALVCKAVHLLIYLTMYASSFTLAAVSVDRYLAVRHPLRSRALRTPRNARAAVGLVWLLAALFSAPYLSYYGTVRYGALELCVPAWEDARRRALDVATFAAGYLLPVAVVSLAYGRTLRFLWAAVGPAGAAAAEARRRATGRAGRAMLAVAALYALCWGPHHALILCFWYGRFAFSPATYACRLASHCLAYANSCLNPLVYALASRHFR
# Gli-Sufu confirm: Gli-SUFU antagonism confirmation, single concentration | 2,500 tested, 40% active | Sufu-KO-LIGHT cells, Gli luciferase reporter, luminescence | inhibition, % at 5 µM | shares compounds with Gli-Sufu block;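 active = mean inhibition at 5 µM reaching about 45%, limit read from the data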;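 note: plate controls were DMSO-treated cells for no effect and wells lacking cells for full effect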
# Gli cytotox: cytotoxicity counter-screen for Gli-SUFU antagonists; shares compounds with Gli-Sufu block; Sufu-KO-LIGHT cells cytotoxicity, ATP luminescence; cytotoxicity, % at 5 µM; 2,500 tested, 32% active; AID 651994;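 active = mean cytotoxicity at 5 µM above about 25%, limit read from the data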;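 note: cells exposed to compound overnight for roughly 16 to 18 hours; plate controls were DMSO wells with cells for no effect and medium without cells for full effect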
# Wnt3a counter: counter-screen for Gli-SUFU antagonists: Wnt3a reporter inhibition; shares compounds with Gli-Sufu block; Wnt-LIGHT cells, Wnt3a-driven luciferase reporter, luminescence; inhibition, % at 6.25 µM; 2,500 tested, 20% active; AID 651995;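 active = mean inhibition above about 25%, limit read from the data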
# aDG glyco conf: alpha-DG glycosylation activation, confirmation. shares compounds with aDG glyco act. Pro5-aDG cells, IIH6 AlphaLISA; scaled to LARGE-overexpressing B10 cells as 100%. activation, % at 10 µM (by protocol). 600 tested, 17% active. AID 651671;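 active = activation of at least 7% in one or more replicates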;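 note: cells exposed to compound for two days before detection; 0% = DMSO-treated Pro5 cells and 100% = DMSO-treated B10-LARGE cells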
# GalR3 conf: confirmation of human galanin receptor 3 antagonists. shares compounds with GalR3 antag. HEK293 GalR3 CNG cAMP biosensor, membrane potential fluorescence; galR3 fused to GalR1 carboxy tail; challenged with forskolin and galanin at EC90. inhibition, % at 3 µM. 1,600 tested, 59% active;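 active = inhibition above the primary screen's cutoff, the mean inhibition of all screened compounds plus 3 SD, cut at about 13% in these data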;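 note: 0% = forskolin plus galanin and 100% = forskolin alone with DMSO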
# CNG parental: acts as nonspecific agonist in parental HEK-CNG cells. shares compounds with GalR3 antag. 1,600 tested, 10% active. HEK293-CNG parental cells, cAMP membrane potential fluorescence; normalised: DMSO wells 0%, forskolin wells 100%. activation, % at 3 µM. AID 652268; in the data active = activation above about 1.3%
# Gal4-VP16 ctr: counter-screen for COUP-TFII antagonists: inhibitors of VP16; shares compounds with COUP-TFII inh; HEK293 Gal4-VP16 luciferase reporter, luminescence; inhibition, % at 8.5 µM; 2,500 tested, 25% active; in the data active = inhibition above about 13%
# NR2F2 inh conf: confirmation of human COUP-TFII (NR2F2) inhibitors; inhibition, % at 8.5 µM; shares compounds with COUP-TFII inh; 2,500 tested, 45% active; HEK293 NGFI-A luciferase reporter, luminescence;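 active = mean inhibition over three repeats above a set limit taken from the earlier primary screen, cut at about 38% in these data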;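 note: 100% = cells given the luciferase reporter alone without the COUP-TF2 vector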
# * hit, by the source's call; u = inconclusive; x = no result shown; ! = not confirmed by another sample; [ ] = dose if it differs, or a comment. Compounds with a hit are over-represented: about 2.1% of the library has one in this group of screens.
SMILES,COUP-TFII inh,aDG glyco act,Gli-Sufu block,Env fusion inh,GalR3 antag,Gli-Sufu confirm,Gli cytotox,Wnt3a counter,Gal4-VP16 ctr,NR2F2 inh conf,others
Cc1ccc(-c2c[n+]3c(n2-c2ccccc2)SCC3)cc1,64.9*,-0.1,83.7*,59.0*,0.0,82.8*,22.7,38.3*,-0.2,24.9,
O=C(/C=C/c1cccc2ccccc12)c1ccncc1,39.5*,-0.1,52.3,15.2,3.5,47.0*,36.6*,15.5,-12.4,19.3,
Cc1ccc(C)c(N2CCN(CC(=O)Nc3ccc([N+](=O)[O-])cc3C(=O)Nc3ccccc3F)CC2)c1,4.9,-0.1,-13.6,x,-6.4,x,x,x,x,x,
C[C@H]1CCCCO[C@H](CN(C)CC2CC2)[C@@H](C)CN([C@@H](C)CO)C(=O)c2cc(NC(=O)C3CCCCC3)ccc2O1,x,x,x,-0.6[16.7 µM],x,x,x,x,x,x,
O=C(O)c1ccc(N/N=C/c2ccc3nccnc3c2)cc1,66.8*,0.3,55.5*,74.9*,3.0,59.4*,35.1*,101.3*,17.4*,59.4*,
O=S(=O)(c1cc(C(F)(F)F)ccc1Cl)N1CCN(c2ncnc3ccccc23)CC1,41.5*,4.5*,61.0*,x,12.1,60.8*,19.2,43.6*,15.0*,60.5*,aDG glyco conf=0.0
COc1ccccc1NC(=O)Cn1cc(C(=O)C2CC2)c2ccccc21,3.0,0.1,11.4,-0.4,-1.1,x,x,x,x,x,
O=C(C[C@H]1CC[C@H]2[C@@H](COC[C@H](O)CN2Cc2cccc(-c3ccncc3)c2)O1)N1CCOCC1,x,x,x,-5.9[16.7 µM],x,x,x,x,x,x,
O=C(NC1CCN(Cc2ccccc2)CC1)c1ccc(S(=O)(=O)NCc2ccco2)cc1,47.7*,0.0,53.8,27.1,62.8*,20.1,24.4,-11.6,5.6,22.2,GalR3 conf=52.2*;CNG parental=0.3
CCN(C(=O)c1ccc(C(C)(C)C)cc1)c1nnc(Cn2nnc3ccccc32)s1,75.9*,7.9*,60.6*,x,102.2*,60.7*,33.4*,41.6*,13.3*,72.3*,aDG glyco conf=3.4;GalR3 conf=107.2*;CNG parental=0.1
O=C(N[C@@H]1CC[C@@H](CC(=O)N2CCN(c3ccccc3)CC2)O[C@H]1CO)c1ccncc1,x,x,x,-3.7[16.7 µM],x,x,x,x,x,x,
CCNc1nc(CN2CCCCC2)nc2scc(-c3ccccc3)c12,32.4,3.9,69.2*,47.0,18.9*,56.1*,17.7,-31.8,x,x,GalR3 conf=22.2*;CNG parental=5.7*
CCCN(C)C[C@H]1OCCCC[C@@H](C)Oc2ccc(NC(=O)NC(C)C)cc2C(=O)N([C@H](C)CO)C[C@@H]1C,x,x,x,-8.3[16.7 µM],x,x,x,x,x,x,
COC(=O)[C@@]1(Cc2ccc(F)cc2)[C@H]2c3cc(C(=O)N4CCCC4)n(CCSCCO)c3C[C@H]2CN1C(=O)c1ccccc1,6.1,5.6*,x,-36.7,-1.1,x,x,x,x,x,aDG glyco conf=-0.2
C[C@@H]1CN([C@@H](C)CO)C(=O)Cc2cc(NC(=O)Nc3ccc(F)cc3)ccc2O[C@H]1CN(C)S(=O)(=O)c1ccccc1,x,x,x,-1.7[16.7 µM],x,x,x,x,x,x,
CC(C)C(=O)NC(c1ccc(Cl)cc1Cl)c1ccc2cccnc2c1O (configuration not stated),-32.6,0.0,27.9,-289.3,-10.8,x,x,x,x,x,
CCC(=O)c1ccc(OCC(=O)NC2CCCC2)cc1,-3.9,0.0,-1.3,x,-2.4,x,x,x,x,x,
O=C(c1ccc2c(c1)OCO2)N(Cc1cccs1)C1(C(=O)NC2CCCCC2)CCCCC1,1.2,7.4*,27.8,103.3*,-9.9,x,x,x,x,x,aDG glyco conf=0.0
C[C@H]1c2cccc(O)c2C(O)=C2C(=O)[C@]3(O)C(O)=C(C(N)=O)C(=O)[C@@H](N(C)C)[C@@H]3[C@@H](O)[C@@H]21,x,-0.1,0.2,x,x,x,x,x,x,x,
C(=NN1CCCCCC1)c1ccc2ccccc2n1,94.8*,-0.2,68.4*,u,-5.4,88.7*,73.0*,106.3*,88.9*,104.2*,
CN(Cc1ccccc1)C1=CC(=[N+]2CCCC2)CC(C)(C)C1,72.5*,0.2,90.7*,60.4*,58.9*,87.7*,27.2*,48.3*,15.3*,64.3*,GalR3 conf=65.3*;CNG parental=2.3*
O=C(CSc1nnnn1C1CC2CCC1C2)Nc1ccnc2ccccc12 (configuration not stated),72.0*,7.4*,82.5*,x,88.7*,84.9*,35.1*,6.2,2.2,69.9*,GalR3 conf=117.1*;CNG parental=0.6
CCCOc1ccc(Br)cc1CSC(=N)N,54.2*,5.5,60.8*,61.7*,49.8*,56.3*,27.3*,17.7,15.4*,49.3*,GalR3 conf=94.8*;CNG parental=5.8*
O=C(CCN1N=C(c2ccccc2)CCC1=O)NC1CCCC1,0.0,3.0*,8.6,1.0,1.5,x,x,x,x,x,aDG glyco conf=-1.1
Cc1nc2ccccn2c1C(=O)NNS(=O)(=O)c1ccc(C(C)(C)C)cc1,45.9*,3.0,50.7,72.1*,-10.0,47.8*,27.3*,6.2,2.9,33.5,
SMILES,COUP-TFII inh,aDG glyco act,Gli-Sufu block,Env fusion inh,GalR3 antag,Gli-Sufu confirm,Gli cytotox,Wnt3a counter,Gal4-VP16 ctr,NR2F2 inh conf,others
C/C=C/c1ccc(OCCCNC2CCCC2)c(OC)c1,1.9,9.6*,-2.6,-21.8,-4.8,x,x,x,x,x,aDG glyco conf=11.6*
COc1ccc2c(c1)CCCC21SC(NC(C)=O)=NN1C(C)=O (configuration not stated),10.8,-0.1,51.3,21.1,1.4,25.6,15.3,10.1,x,x,
COc1cc(/C=N/Nc2nc(N3CCCC3)nc(N3CCCC3)n2)ccc1O,-14.2,-0.1,-0.8,-26.6,-7.3,x,x,x,x,x,
Cc1nc(SCC(=O)N2CCOCC2)c2c(C)c(C)sc2n1,3.1,0.2,34.1,18.3,-3.8,x,x,x,x,x,
C[C@@H]1CCCCO[C@H](CN(C)C)[C@@H](C)CN([C@@H](C)CO)C(=O)c2cc(NC(=O)c3ccncc3)ccc2O1,x,x,x,11.3[16.7 µM],x,x,x,x,x,x,
Cn1c(SCC(=O)NCc2ccc(F)cc2)ncc(C(=O)Nc2ccccc2)c1=O,5.1,0.4,54.1,-28.0,0.3,29.6,13.2,-14.2,x,x,
